Results on 40 compounds are retold here after PubChem BioAssay (NCI).

The structures appear in SMILES notation. This is part of a sample that, as a whole, favours compounds with a hit. Of some 83,000 tested, about 20% had one in any assay.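 96-well plates, one dose, 48 hours. Percent growth reported; active if below 10.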 Active and inactive are the calls of the source.

In this assay the test system is NCI-H226 lung. Briefly: NCI-60 one-dose screen, 48 h (100 = growth as untreated, 0 = no growth, -100 = all killed). The conditions noted are these: 10 µM unless noted. The protocol:
Growth inhibition of the NCI-H226 human Non-Small Cell Lung tumor cell line is measured as a screen for anti-cancer activity. Cells are grown in 96 well plates and exposed to the test compound for 48 hours. Compounds are tested at a single concentration, which is 10^-5 M for most compounds. The reported endpoint is percent growth (GI% or GIPRCNT), where numbers from 0 - 100% represent growth inhibition, and numbers from -100% - 0 represent cell death. For example, a value of 40 represents 60% growth inhibition. A value of 0 means no net growth occurred over the course of the experiment. A value of -40 indicates 40% of cells at the beginning of the experiment died by the end of the experiment. A value of -100 means all cells are dead at the end of the experiment.
NCI-60 Human Tumor Cell Lines Screen was performed using the standard one-dose NCI protocol, which is described in more detail at https://dtp.cancer.gov/discovery_development/nci-60/default.htm.
Compounds with GIPRCNT values below 10 were considered active. Activity score was based on GIPRCNT using the following formula: […]
Score is 0 for GIPRCNT values of 100 or above, 50 for GIPRCNT values of 0, and 100 for GIPRCNT values of -100.
Regarding `O=C1c2c(c3c4cc(Br)ccc4[nH]c3c3ccc4ccccc4c23)C(=O)N1CCO`, the growth was 88.9% (inactive). As for `CCCC(=O)NC(c1cccnc1)c1cc(C)c2cccnc2c1O` (stereo not given), the growth was 52.6% (inactive). For `Nc1cc(-c2c[nH]c3ccc(Cl)cc23)nc2cc(-c3c[nH]c4ccc(Cl)cc34)nn12`, the growth was 71.3% (inactive).

With `COc1ccc(-c2nn3c(-c4ccccc4F)nnc3s2)cc1`, the growth was 89.4% (inactive). Turning to `N#Cc1ccc(/C=N/NC(=O)c2[nH]c3ccc(Br)cc3c2-c2ccccc2)s1`, the growth was 46.9% (inactive).

On to `COc1cc(/C=C/C(=O)c2cc(OC)c(OC)c(OC)c2)ccc1Oc1nc(NCCO)nc(N2CCOCC2)n1`, for which the growth is -1.45% (active). For `Clc1ccc(-c2cn3cc(Cc4ccc(Cl)c(Cl)c4)sc3n2)cc1` the value was 85.7% (inactive); for `O=C1[C@H]2Cc3c([nH]c4ccccc34)[C@@H](c3ccc(Br)cc3)N2C(=O)CN1C1CCN(Cc2ccccc2)CC1`, 39.5% (inactive); for `C#Cc1nc(C2=C(C)C(OC(C)=O)/C(=N/OC(C)=O)C2)cs1` (stereo not given), 96.1% (inactive). The figure for `O=C(N/N=C/c1ccc([N+](=O)[O-])o1)c1[nH]c2ccc(Br)cc2c1-c1ccccc1` is 15.8% (inactive); for `CSCCC(C(=O)O)N1C(=O)/C(=C/c2ccc(O)c(O)c2)SC1=S` (stereo not given) it is 107% (inactive); for `Cc1[nH]nc2ncc(C#Cc3cncc(C(=O)Nc4ccc(CN5CCN(C)CC5)c(C(F)(F)F)c4)c3)cc12` it is 3.71% (active). For `Cc1cc(=O)oc2cc(OCCCOc3ccc(/C=C/C(=O)Nc4ccc(Cl)cc4)cc3)ccc12` the value was 79.5% (inactive); for `c1ccc(CNc2ncnc3ccc(-c4cnc5[nH]ncc5c4)cc23)cc1`, 55.7% (inactive). As for `COc1cccc(NC2=CC(=O)C(C)=C(C)C2=O)c1`, the growth is 97% (inactive). The figure for `O=C1C2=C(C(=O)c3c(O)cccc31)C(c1ccco1)c1sc(=O)[nH]c1S2` (stereo not given) is -20.7% (active); for `Nc1nc(N)c2c(n1)NC(c1ccc(F)cc1)CC(c1ccc(Nc3nc(NCCO)nc(Nc4ccc(Cl)cc4)n3)cc1)=N2` (stereo not given) it is 22.2% (inactive); for `COc1cc2nc(-c3ccc(C(F)(F)F)cc3)cc(OCCCNCC3CCCO3)c2cc1OC` (stereo not given) it is 54.3% (inactive). For `CS(=O)(=O)c1ccc(-n2cc(/C=C/C(=O)c3ccc(NC(=O)CO[N+](=O)[O-])cc3)c(-c3ccc(Cl)cc3)n2)cc1` the value was 72.2% (inactive); for `Nc1c(C(=O)Nc2ccc(Cl)cc2)sc2nc(-c3cnccn3)cc(-c3cccs3)c12`, 13.2% (inactive); for `CCCC(=O)NC(c1ccc2c(c1)OC(F)(F)O2)c1cc(C)c2cccnc2c1O` (stereo not given), 10.8% (inactive). The figure for `Oc1c(Cl)cc(Cl)c2ccc(CN3CCCCC3)nc12` is 48.6% (inactive).

As for `CC(=O)Oc1ccccc1C(=O)Nc1ccc(C(=O)/C=C/c2cccs2)cc1`, the growth is 116% (inactive).

In the case of `Clc1ccc2c(NCCCn3ccnc3)c3oc4ccccc4c3nc2c1`, the growth was 51.4% (inactive). The figure for `CC(=O)Nc1cc(F)cc(-c2ccc3[nH]cc(-c4ccccc4)c3n2)c1` is 30.9% (inactive); for `CN1C(=S)N(C)C2C1NN=C1SC(c3ccccc3)=CC(=O)N12` (stereo not given) it is 83.6% (inactive). For `CC(C)(C)Nc1nc2c(OCCc3ccccc3)cccn2c1-c1cccc(F)c1` the value was -7.74% (active); for `NS(=O)(=O)c1cccc(Nc2nc(SCC(=O)c3ccc(Cl)cc3)nc3ccccc23)c1`, 42.5% (inactive). The figure for `O=C1c2c(c3c4cccnc4[nH]c3c3ccc4ccccc4c23)C(=O)N1CCO` is 80.7% (inactive); for `COc1ccccc1C(=O)CSc1nc(Nc2ccc(S(N)(=O)=O)cc2)c2ccccc2n1` it is 94.9% (inactive); for `CC(C)NC(=O)c1cc(-c2ccc(NC(=O)Nc3ccc(N4CCOCC4)c(C(F)(F)F)c3)cc2)nc2cccnc12` it is 80% (inactive).

Consider `CS(=O)(=O)Nc1ccc(-c2nn(-c3ccc(S(C)(=O)=O)cc3)cc2/C=C/C(=O)c2ccc(NC(=O)CO[N+](=O)[O-])cc2)cc1`, for which the growth is 89.3% (inactive). In the case of `CC1=C(C)C(=O)C(Nc2ccccc2)=C(Cl)C1=O`, the growth was 96.9% (inactive). The figure for `Clc1ccc2c(NCCCN3CCOCC3)c3oc4ccccc4c3nc2c1` is 45.3% (inactive).

Consider `C[C@@H](Nc1c(C#N)cnc2ccc(-c3cnc(N)nc3)cc12)c1ccccc1`, for which the growth was 18.8% (inactive).

Regarding `CS(=O)(=O)c1ccc(-c2nc3ccccn3c2/C=N/Nc2nc(-c3ccc(Cl)cc3)cs2)cc1`, the growth was 108% (inactive). For `C=C1CC[C@H]2[C@@](C)(CCC3OC(c4ccc(OCc5cn(C6CC(OC(C)=O)C(OC(C)=O)C(COC(C)=O)O6)nn5)cc4)OC[C@]32C)[C@@H]1/C=C/C1=CCOC1=O` (stereo not given in full) the value was 74.5% (inactive); for `CS(=O)(=O)c1ccc(-c2nc3ccccn3c2-c2nc3ccc([N+](=O)[O-])cc3[nH]2)cc1`, 92.2% (inactive). For `CNC(=O)c1cc(-c2ccc(NC(=O)Nc3ccc(N4CCN(C)CC4)c(C(F)(F)F)c3)cc2)nc2cccnc12` the value was 84.6% (inactive); for `CCN1C(=S)N(CC)C2C1NN=C1SC(c3ccccc3)=CC(=O)N12` (stereo not given), 101% (inactive).
